Source: PubChem BioAssay (NCATS)
Where “and” joins values, the source holds several entries; their conditions need not be identical. Equal entries are not always repeated. Results filed as inconclusive are left out. Values without a mark were called inactive. Calls of active or inactive are those of the source. Calls follow the shape of the dose curve; as a rule, active = well fitted cell-killing curve with a large enough effect; inconclusive = small, poorly fitted or top-dose-only effect; inactive = flat fitted curve, though single readings scatter.

experiment: Cell Viability - N2a (AID 540); conditions: N2a mouse neuroblastoma cell viability; activity change, negative = cytotoxicity: at 92.2 µM (top of the series); also: nearly all actives have a fitted effect of over 45% in size;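 as to activity change, negative = cytotoxicity: plate controls were DMSO alone for no effect and tamoxifen control for full effect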
Excerpt: NIH Chemical Genomics Center [NCGC]
NIH Molecular Libraries Screening Centers Network [MLSCN]
National Institutes of Environmental Health Sciences [NIEHS]
National Toxicology Program [NTP]
We have developed a 1536-well cell-based assay for quantitative high throughput screening (qHTS) against a number of cell lines to determine in vitro cytotoxicity of small molecules. This particular assay uses the N2a cell line which is derived from mouse neuroblastoma.
NCGC Assay Protocol Summary:
The CellTiter-Glo luminescent cell viability assay (Promega) is a homogeneous method to measure the number of viable cells in culture. The end point readout of this assay is based on quantitation of intracellular ATP, an indicator of metabolic activity, using the luciferase reaction. Luciferase catalyzes the oxidation of beetle Luciferin to oxyluciferin and light in the presence of ATP. The luminescent signal is proportional to amount of ATP present.
Using the CellTiter-Glo luminescent cell viability assay, the amount of cellular ATP was measured in the N2a cell line with complete culture medium following compound treatment for 40 hours. The assay was performed in opaque white Kalypsys 1536-well plates. In the screen, tamoxifen and doxorubicin were used as positive controls. Library compounds were measured for their ability to cause acute toxicity in the cell line, as reflected by a decrease in intracellular ATP levels, in a concentration-dependent manner. […] AC50 values were determined from concentration-response data modeled with the standard Hill equation.
qHTS protocol for CellTiter Glo N2a cellular assay
[Step] [Parameter] [Value] [Description]
1. Reagent; 5 uL; 1500 N2a cells/well
2. Time; 5 hr; 37 °C incubation
4. Controls; 23 nL; Tamoxifen 0.34 uM to 100 uM & Doxorubicin 0.02 nM to 100 uM
5. Time; 40 hr; 37 °C incubation
6. Reagent; 5 uL; CellTiter Glo reagent
7. Time; 20 min; Room Temperature
8. Detection; Luminescence; Viewlux plate reader
Keywords: cell viability, cytotoxicity, N2a cell line, luminescence, NTPHTS, NTPHTS_NCGC, NIEHS, EPA, DSSTox, MLSMR, MLSCN, NIH Roadmap, qHTS, NCGC
Potency is read from the fitted curve at half-maximal effect.

Row | Structure (SMILES) | activity change, negative = cytotoxicity | Potency
1 | Cc1ccc(N)c([N+](=O)[O-])c1 | 2.46% | –
2 | CC1(C)CC(N=C=O)CC(C)(CN=C=O)C1 (stereo not given) | 6.51% | –
3 | Cc1ccccc1C | -22.6% and -8.22% | –
4 | Clc1cc(Cl)c(Cl)c(Cl)c1Cl | -10.3% | –
5 | CCCCC(CC)CN (stereo not given) | -20.4% and 2.62% | –
6 | O=C(/C=C/c1ccc(O)c(O)c1)O[C@@H](C(=O)O)[C@@H](OC(=O)/C=C/c1ccc(O)c(O)c1)C(=O)O | -0.47% | –
7 | CCO[Si](CCCN)(OCC)OCC | -19% | –
8 | c1ccccc1 | -0.296% and -3.09% | –
9 | Clc1cc(Cl)c(Cl)cc1Cl | 2.22% | –
10 | CCCCCCCCCCCCCCC1CO1 (stereo not given) | 8.54% | –
11 | Cc1cccc([N+](=O)[O-])c1C | -2.02% | –
12 | CN(C)C=O | -9.63% and 3.24% | –
13 | COc1cc(/C=C/c2ccccc2)oc(=O)c1 | 1.71% | –
14 | C=CC(=C)CCC=C(C)C | 5.78% | –
15 | O=S(=O)(O)c1ccccc1 | -0.532% | –
16 | CCC(C)c1ccccc1O (stereo not given) | 0.301% and 2.4% | –
17 | COC(=O)CCCCC(=O)OC | 4.03% | –
18 | C=CCc1ccc(OC)c(OC)c1 | -13.8% | –
19 | Nc1ccc(S(=O)(=O)O)cc1 | -1.94% | –
20 | CC(=O)OC/C=C(\C)CCC=C(C)C | -0.528% | –

Row | Structure (SMILES) | activity change, negative = cytotoxicity | Potency
21 | Cc1ccc([N+](=O)[O-])c(C)c1 | -14.6% | –
22 | CC(C)=CCCC(C)CCO (stereo not given) | -9.36% | –
23 | O[C@@H]([C@H](O)[C@@H](O)CBr)[C@@H](O)CBr | 11.7% | –
24 | COc1c2ccoc2cc2oc(=O)ccc12 | 0.867% | –
25 | CC12CCC(CC1=O)C2(C)C (stereo not given) | -9.82% | –
26 | COc1ccc2nc(N)sc2c1 | -0.684% | –
27 | O=C1c2ccccc2C(=O)C1c1ccc2ccccc2n1 | – | 31.6 µM (active)
28 | COC(=O)c1ccc(C=O)cc1 | -4.37% | –
29 | ClCCCl | 3.03% | –
30 | CCCCCCCCCCCCCC(=O)O | -4.4% | –
31 | C1OCOCO1 | -19.8% | –
32 | C=CC(=O)OCCOCCOCCOCCOC(=O)C=C | -110% (active) and -111% (active) | –
33 | C/C=C\c1ccc(OC)cc1 | -0.381% | –
34 | CCCCCCCCO | -10.6% | –
35 | c1ccc2c(c1)c1cccc3ccc4cccc2c4c31 | 3.28% | –
36 | C=C(C)C1CC=C(C)C(O)C1 (stereo not given) | -0.158% | –
37 | CC1=C2[C@H](/C=C(\C)C(=O)O)CC[C@@H](C)[C@H]2CC1 | 10.9% | –
38 | CN(C)CCCCCCN(C)C | 1.64% | –
39 | CCO | -0.0856% | –
40 | C=Cc1ccccc1Cl | 1.46% | –
